The text below walks through data of PubChem BioAssay (NCI).

Each structure is given as a SMILES string. The panel holds about 83,000 compounds, 20% with a hit somewhere; the sample as a whole holds those more often.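 Each cell line was grown in a 96-well plate and treated with one concentration of compound for 48 hours. Values below 10 were considered active.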 Unmarked numbers belong to inactive results. Calls of active or inactive are those of the source.

The first test concerns MDA-MB-435 melanoma. As to the kind of experiment: NCI-60 one-dose screen, 48 h (100 = growth as untreated, 0 = no growth, -100 = all killed). The note with it: 10 µM unless noted.
For `CC(Sc1nc2ccccc2c(=O)n1CCc1ccc(S(N)(=O)=O)cc1)C(=O)Nc1ccc(Cl)cc1` (stereo not drawn), the growth was 98.7%.

With `CC1=CCC(OC(=O)C(C)(O)CCC(O)(C(=O)OC2(C)C=CC(O)(C(C)C)CC2)C(C)C)(C(C)C)CC1` (stereo not drawn), the growth is 104%.

Turning to `ClC1=C(Br)C(Br)(Br)C(=C(Br)Br)C1(Br)Br`, the growth is 107%.

Consider `C=C1C(=O)O[C@H]2[C@H]1CC/C(CNC(=O)C(C)c1ccc(CC(C)C)cc1)=C\CC[C@@]1(C)O[C@@H]21` (stereo partly drawn), for which the growth is 0.546% (active).

On to `CCCCCN1C=C/C(=C\C(=O)N2CCCc3ccccc32)c2ccccc21`, for which the growth was 97%.

For the molecule `N#Cc1cc(-c2nc3ccccc3s2)c(=O)n(NS(=O)(=O)c2ccccc2)c1N`, the growth was 102%.

In the case of `CCCOc1ccc(/C=N/Nc2cc(C)nc3ccc(Cl)cc23)cc1`, the growth was -40.4% (active).

On to `Cc1cccc(NC(=O)Nc2ccc(-n3cnc4cc(-c5ccc(O)cc5)ccc43)cc2)c1`, for which the growth was 25.9%.

In the case of `O=c1c2c(c(=O)n1O)c1c3ccc[nH]c3nc1c1nc3[nH]cccc3c12`, the growth is 96.3%.

`O=C(CNCCN1CCOCC1)N1c2cccc3cccc(c23)N(C(=O)CNCCN2CCOCC2)C1c1cn(-c2ccccc2)nc1-c1cccc([N+](=O)[O-])c1`: the growth is 80.1%.

As for `O=Cc1cc2ccccc2nc1Oc1ccc(C(F)(F)F)cc1`, the growth is 103%.

Regarding `COc1ccc(C(=O)/C=C/c2cc3ccccc3n3nnnc23)cc1`, the growth is 103%.

`CN1CCN(C(=O)[C@]23CCC(C)(C)C[C@H]2C2=CC[C@@H]4[C@@]5(C)C/C(=C/c6cccnc6)C(=O)C(C)(C)[C@@H]5CC[C@@]4(C)[C@]2(C)CC3)CC1`: the growth was 59.1%.

On to `CCN(CC)c1ccc(/C=N/NC(=O)CSc2nc3ccccc3c(=O)n2CCc2ccc(S(N)(=O)=O)cc2)c(O)c1`, for which the growth is 31.9%.

On to `CCCCCCNC(=O)Nc1ccc2cc3ccc(NC(=O)NCCCCCC)cc3nc2c1`, for which the growth was -83.6% (active).

As for `CCNC(=O)Oc1ccc(/C(=C(\C)c2ccccc2)c2ccc(OCCN(CC)CC)cc2)cc1`, the growth was 71%.

Take `CC/C(=C\c1ccc(OC)cc1)C(=O)c1ccc(OC)cc1`: the growth was 73.1%.

For `CCc1ccc(CNc2ccc(N3CCOCC3)c(C(=O)O)c2)cc1`, the growth was 108%.

Regarding `Cc1ccc(NS(=O)(=O)c2ccc(-c3cnc(C4CC4)o3)cc2)cc1C(F)(F)F`, the growth is -4.02% (active).

For `C/C(=N\NC(=O)CSc1nc2ccccc2c(=O)n1CCc1ccc(S(N)(=O)=O)cc1)c1ccccn1`, the growth was 33.4%.

As to `C=C(CBr)[C@@H]1CC[C@]2(COC(C)=O)CC[C@]3(C)[C@H](CC[C@@H]4[C@@]5(C)CCCNC(C)(C)[C@@H]5CC[C@]43C)[C@@H]12`, the growth is 54.5%.

Turning to `COc1ccc(C(=O)Nc2cccc(C3CCc4c(cc(OC)c(OC)c4OC)O3)c2)cc1` (stereo not drawn), the growth was -14.9% (active).

With `N=C(N)c1ccc(OCCCCCCCCCCOc2ccc(C(=N)N)cc2)cc1`, the growth was -94.6% (active).

For `COc1cc2nc(-c3ccc(Cl)cc3)cc(OCCCN3CCOCC3)c2cc1OC`, the growth is 10.2%.

On to `Brc1ccc2[nH]cc(-c3cncn3CCc3ccccc3)c2c1`, for which the growth was 57.5%.

A further test concerns SW-620 colon. The description is as above. The note with it: 10 µM unless noted.
Regarding `N/C(=N\C(N)=N\c1nc2ccccc2s1)c1cccc(Cl)c1`, the growth is 98.5%.

Turning to `CCOC(=O)[C@@H](C)C[C@H](Cc1ccccc1)NC(=O)c1csc([C@@H](C[C@H](C(C)C)N(C)C(=O)[C@@H](NC(=O)[C@H]2C[C@H](O[Si](C)(C)C(C)(C)C)CCN2C)C(C)C)OC(C)=O)n1`, the growth is 11.8% [9.25 µM].

As for `COC(=O)/C=C1\S/C(=N\NC(=O)c2cc3ccc2/C=C\c2ccc(cc2)/C=C\3)N(c2ccccc2)C1=O`, the growth is 7.39% (active).

For the molecule `NNC(=O)c1ccc(-n2nc(-c3ccccc3)c3ccccc32)cc1`, the growth is 95.5%.

Regarding `NC(=NCCCOc1ccc(F)cc1)Nc1ccc(I)cc1`, the growth was 67.1%.

Turning to `N#CC1C(C#N)C(C(=O)c2ccc(Br)cc2)N2c3ccccc3C=CC12` (stereo not drawn), the growth was 66.4%.

Take `CCN1C(=O)/C(=C/C(=O)OC)S/C1=N\NC(=O)c1cc2ccc1/C=C\c1ccc(cc1)/C=C\2`: the growth was 8.79% (active).

Take `COc1ccccc1/C=C1\Oc2cc(OCCN3CCCC3)ccc2C1=O`: the growth was 74%.

For the molecule `Cc1cc2nc3c4ccc(Br)cc4n(CCN(C)C)c3nc2cc1C`, the growth is 0.693% (active).

For `C/C(=N\Nc1cc(C)nc2ccc(Br)cc12)c1ccc([N+](=O)[O-])cc1`, the growth was 49.3%.

For the molecule `COc1cc(C2C3CC4CCCC[C@H]4N3[C@@]3(C(=O)Nc4cc(Cl)ccc43)C2C(=O)c2nc3ccccc3[nH]2)cc(OC)c1OC` (stereo partly drawn), the growth was 60.5%.

As to `O=C1OC(Cc2ccccc2)C1c1ccccc1` (stereo not drawn), the growth was 107%.

Take `CC(Oc1ccc(C(=O)O)cc1C(F)(F)F)c1ccc(Oc2ccccc2)cn1` (stereo not drawn): the growth is 103%.

Regarding `CC(Sc1nc2ccccc2c(=O)n1CCc1ccc(S(N)(=O)=O)cc1)C(=O)Nc1ccc(Cl)cc1` (stereo not drawn), the growth was 98.1%.

Take `CC1=CCC(OC(=O)C(C)(O)CCC(O)(C(=O)OC2(C)C=CC(O)(C(C)C)CC2)C(C)C)(C(C)C)CC1` (stereo not drawn): the growth is 103%.

As for `ClC1=C(Br)C(Br)(Br)C(=C(Br)Br)C1(Br)Br`, the growth is 54%.

As to `C=C1C(=O)O[C@H]2[C@H]1CC/C(CNC(=O)C(C)c1ccc(CC(C)C)cc1)=C\CC[C@@]1(C)O[C@@H]21` (stereo partly drawn), the growth was -59% (active).

With `CCCCCN1C=C/C(=C\C(=O)N2CCCc3ccccc32)c2ccccc21`, the growth is 88.8%.

As to `N#Cc1cc(-c2nc3ccccc3s2)c(=O)n(NS(=O)(=O)c2ccccc2)c1N`, the growth was 100%.

On to `CCCOc1ccc(/C=N/Nc2cc(C)nc3ccc(Cl)cc23)cc1`, for which the growth was -75.5% (active).

Turning to `Cc1cccc(NC(=O)Nc2ccc(-n3cnc4cc(-c5ccc(O)cc5)ccc43)cc2)c1`, the growth is 29.6%.

On to `O=c1c2c(c(=O)n1O)c1c3ccc[nH]c3nc1c1nc3[nH]cccc3c12`, for which the growth was 62.4%.

Regarding `O=C(CNCCN1CCOCC1)N1c2cccc3cccc(c23)N(C(=O)CNCCN2CCOCC2)C1c1cn(-c2ccccc2)nc1-c1cccc([N+](=O)[O-])c1`, the growth was 83.2%.

In the case of `O=Cc1cc2ccccc2nc1Oc1ccc(C(F)(F)F)cc1`, the growth was 67%.

As to `COc1ccc(C(=O)/C=C/c2cc3ccccc3n3nnnc23)cc1`, the growth is 113%.

As to `CN1CCN(C(=O)[C@]23CCC(C)(C)C[C@H]2C2=CC[C@@H]4[C@@]5(C)C/C(=C/c6cccnc6)C(=O)C(C)(C)[C@@H]5CC[C@@]4(C)[C@]2(C)CC3)CC1`, the growth is 44.6%.

As to `CCN(CC)c1ccc(/C=N/NC(=O)CSc2nc3ccccc3c(=O)n2CCc2ccc(S(N)(=O)=O)cc2)c(O)c1`, the growth is 27%.

For the molecule `CCCCCCNC(=O)Nc1ccc2cc3ccc(NC(=O)NCCCCCC)cc3nc2c1`, the growth is -78.1% (active).

In the case of `CCNC(=O)Oc1ccc(/C(=C(\C)c2ccccc2)c2ccc(OCCN(CC)CC)cc2)cc1`, the growth is 82.6%.

Consider `CC/C(=C\c1ccc(OC)cc1)C(=O)c1ccc(OC)cc1`, for which the growth was 94.2%.

Turning to `CCc1ccc(CNc2ccc(N3CCOCC3)c(C(=O)O)c2)cc1`, the growth is 111%.

On to `Cc1ccc(NS(=O)(=O)c2ccc(-c3cnc(C4CC4)o3)cc2)cc1C(F)(F)F`, for which the growth was 37.2%.

Regarding `C/C(=N\NC(=O)CSc1nc2ccccc2c(=O)n1CCc1ccc(S(N)(=O)=O)cc1)c1ccccn1`, the growth is 32.1%.

`C=C(CBr)[C@@H]1CC[C@]2(COC(C)=O)CC[C@]3(C)[C@H](CC[C@@H]4[C@@]5(C)CCCNC(C)(C)[C@@H]5CC[C@]43C)[C@@H]12`: the growth was 31.5%.

For the molecule `COc1ccc(C(=O)Nc2cccc(C3CCc4c(cc(OC)c(OC)c4OC)O3)c2)cc1` (stereo not drawn), the growth is 28.8%.

Consider `N=C(N)c1ccc(OCCCCCCCCCCOc2ccc(C(=N)N)cc2)cc1`, for which the growth was -91.3% (active).

In the case of `COc1cc2nc(-c3ccc(Cl)cc3)cc(OCCCN3CCOCC3)c2cc1OC`, the growth was 65%.

`Brc1ccc2[nH]cc(-c3cncn3CCc3ccccc3)c2c1`: the growth is 72.2%.
